The subject of one assay is TTR (gene 7276). Put plainly: CCTE_GLTED_hTTR_0.125uM: CCTE's human Transthyretin (hTTR) Inhibition Assay, with 0.125uM TTR, Great Lakes Toxicology and Ecology Division (GLTED) Lab (AID 2284431).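 Further: hits lower the fluorescence signal relative to DMSO baseline.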 The essentials:
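Fluorescence (380 ex, 475 em) reported the ANSA probe remaining bound to 0.125uM human transthyretin. Chemicals were incubated with the protein for 2 hours; activity was scored as loss of signal against DMSO negative control.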

The test system of assay [1] is SRY-box transcription factor 17 (SOX17) Protein Expression, Deisenroth Lab, SOX17 (gene 64321). Put plainly: CCTE_Deisenroth_DEVTOX-GLR_Endo_SOX17: CCTE's DevTox GLR-Endo Assay Evaluation of SRY-box transcription factor 17 (SOX17) Protein Expression, Deisenroth Lab (AID 2284413). The essentials:
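Human RUES2-GLR cells carrying an inducible fluorescent reporter are differentiated in defined media for 48 h and dosed twice, 24 h apart. After fixation and nuclear staining, imaging yields SOX17+ cell percentage relative to 0.2% DMSO-treated differentiated cells.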

The subject of assay [2] is Brachyury (BRA) Protein Expression, TBXT (gene 6862). Put plainly: CCTE_Deisenroth_DEVTOX-GLR_Endo_BRA: CCTE's DevTox GLR-Endo Assay Evaluation of Brachyury (BRA) Protein Expression, Deisenroth Lab (AID 2284417). The essentials: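 Percent BRA+ (mesoderm) RUES2-GLR cells after 48 h differentiation with two exposures, 1 nM - 200 uM; 0.2% DMSO control subtracted.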
Assay [3] can be described thus: CCTE_Deisenroth_DEVTOX-GLR_Endo_CellCount: Viability Assessment in CCTE's DevTox GLR-Endo Assay, Deisenroth Lab (AID 2284420). The essentials: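 Human pluripotent RUES2-GLR line; 24 h pre-seed; 48 h endoderm-directed differentiation; 2 doses, q24h; 10 conc., 1 nM - 200 uM; fix + nuclear dye; 5 fields/well imaged; readout = nuclei count, % change vs 0.2% DMSO; n=4.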

Assay [4] concerns SRY-box transcription factor 17 (SOX17) Protein Expression, Deisenroth Lab, SOX17 (gene 64321). Put plainly: CCTE_Deisenroth_DEVTOX-GLR_Pluri_SOX17: CCTE's DevTox GLR-Pluri Assay Evaluation of SRY-box transcription factor 17 (SOX17) Protein Expression, Deisenroth Lab (AID 2284427; active means hit-call score of the fitted dose curve at least 0.9, where 1 is the maximum). The essentials: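 Human RUES2-GLR pluripotent line; 24 h seeding, 48 h defined-media differentiation, 2 doses q24h, 10 conc 1 nM - 200 uM. Fix, nuclear stain, image 5 fields/well. Endpoint = %SOX17+ minus 0.2% DMSO; n=4.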

Assay [5] deals with SRY-box transcription factor 2 (SOX2) Protein Expression, Deisenroth Lab, SOX2 (gene 6657). Put plainly: CCTE_Deisenroth_DEVTOX-GLR_Pluri_SOX2: CCTE's DevTox GLR-Pluri Assay Evaluation of SRY-box transcription factor 2 (SOX2) Protein Expression, Deisenroth Lab (AID 2284428). The essentials: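 Steps: seed RUES2-GLR cells for 24 h; start 48 h differentiation in defined media; dose test chemicals at 0 and 24 h (1 nM–200 uM); fix, stain nuclei, image; compute SOX2+ percentage against 0.2% DMSO wells.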

Assay [6] deals with Brachyury (BRA) Protein Expression, Deisenroth Lab, TBXT (gene 6862). Put plainly: CCTE_Deisenroth_DEVTOX-GLR_Pluri_BRA: CCTE's DevTox GLR-Pluri Assay Evaluation of Brachyury (BRA) Protein Expression, Deisenroth Lab (AID 2284429; active means hit-call score of the fitted dose curve at least 0.9, where 1 is the maximum). The essentials:
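RUES2-GLR reporter line; 48 h mesoderm differentiation; two exposures, 24 h apart; 1 nM - 200 uM, 10 points; nuclear stain, high-content imaging, 5 fields/well; endpoint = %BRA+ cells of total count minus 0.2% DMSO; n=4.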

Assay [7] is described as follows: CCTE_Deisenroth_DEVTOX-GLR_Pluri_CellCount: Viability Assessment in CCTE's DevTox GLR-Pluri Assay Evaluation of Total Cell Counts, Deisenroth Lab (AID 2284430). The essentials: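 Cytotoxicity readout: fluorescent nuclei counts by high-content imaging, expressed as percent change relative to 0.2% DMSO. Human RUES2-GLR pluripotent line differentiated 48 h, dosed twice at 24-h intervals across 1 nM - 200 uM (10 points).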

SMILES strings stand for the structures. Inconclusive results are not listed. Calls of active or inactive are those of the source. How the source made its calls, unless noted: active means hit-call score of the fitted dose curve at least 0.9, where 1 is the maximum; inactive means score below 0.9.

As usually defined, the AC50 is the concentration at which the activity in the assay is half-maximal. As for `Cc1cc(NC(=O)C(=O)O)cc(C)c1Oc1ccc(O)c2c1CCC2`, in the assay with TTR (gene 7276), the AC50 is 344 nM (active).
Regarding `Cc1cccc(C)c1O`, the half-maximal activity concentration (AC50) in the assay with TTR (gene 7276) is 33400 nM (active).
For `CCCc1cc(=O)[nH]c(=S)[nH]1`, the result in assay [1], in assay [2], in assay [3], in assay [4], in assay [5] and in assay [6] was inactive. In addition, in assay [7], the compound was called inactive.
On to `CC=Cc1ccc(O)c(OC)c1`, for which, in the assay on TTR (gene 7276), the AC50 was 13600 nM (active).
In the case of `COc1cccc2c1C(=O)c1c(O)c3c(c(O)c1C2=O)C[C@@](O)(C(=O)CO)C[C@@H]3O[C@H]1C[C@H](N)[C@H](O)[C@H](C)O1`, the half-maximal activity concentration (AC50) in assay [1] is 5850 nM (active); in assay [2], 90.2 nM (active); in assay [3], 8.78 nM (active); in assay [4] it was 270 nM (active); in assay [5], 7.3 nM (active); in assay [6] it was 9.27 nM (active). The AC50 in assay [7] is 7.58 nM (active).
Take `CC(=O)Oc1ccccc1C(=O)O`: the call in assay [1], in assay [2], in assay [3], in assay [4], in assay [5] and in assay [6] was inactive. Further, in assay [7], the call was inactive.

These data come from PubChem BioAssay (EPA / NIEHS).
